For 13 compounds, growth results are on record in PubChem BioAssay (NCI).

Compounds without any hit were thinned out: in the full panel of roughly 83,000, 20% have a hit.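 Cell lines were cultured in 96-well plates, exposed to a single compound concentration, and assessed for percent growth 48 hours later.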 Values without a mark were called inactive. Active and inactive are the calls of the source. Rule for the calls: active = growth percent below 10; inactive = the rest.

Test systems include DU-145 prostate; K-562 leukemia; MALME-3M melanoma; MDA-MB-231 breast; RXF 393 renal; SF-268 CNS; SF-295 CNS; SF-539 CNS; UACC-257 melanoma; M14 melanoma.
Holding throughout (assay): NCI-60 one-dose screen, 48 h (100 = growth as untreated, 0 = no growth, -100 = all killed)
Common to all, as to conditions: 10 µM unless noted

As for `Cn1c2c(cc(S(=O)(=O)c3ccccc3)c1=O)CCc1c-2cnn1-c1ccc(Cl)cc1`, the growth with DU-145 prostate was 8.78% (active); with K-562 leukemia, 39.8%; with MALME-3M melanoma, -70.7% (active); in the assay with MDA-MB-231 breast, 31.3%; with RXF 393 renal, 2.65% (active); in the assay with SF-268 CNS, 32.9%. Moreover, the growth with SF-295 CNS was -4.18% (active); with SF-539 CNS, -19% (active); in the assay with UACC-257 melanoma it was 11.7%; in the assay on M14 melanoma, 64%.

`COc1cc(OC)c(NC(=O)n2ncc3cc(Nc4ncnc5ccccc45)ccc32)cc1Cl`: the growth in the assay with DU-145 prostate is 56.9%; with K-562 leukemia, 99.4%; with MALME-3M melanoma, 110%; with MDA-MB-231 breast, 97.2%; with RXF 393 renal, 88.4%; with SF-268 CNS, 87.4%. Also, the growth in the assay on SF-295 CNS is 98.7%; with SF-539 CNS, 99.5%; with UACC-257 melanoma, 118%; in the assay with M14 melanoma it was 100%.

In the case of `Nc1cc2c(cc1Br)[nH]c(=O)c1ccccc12`, the growth is 27.8% with DU-145 prostate; 40.7% in the assay with K-562 leukemia; 26.3% in the assay on MALME-3M melanoma; 32% in the assay on MDA-MB-231 breast; 22% in the assay with RXF 393 renal; 51.3% with SF-268 CNS. For the same compound, the growth in the assay with SF-295 CNS was 74.8%; with SF-539 CNS, 110%; in the assay with UACC-257 melanoma it was 45.8%; in the assay with M14 melanoma it was 22%.

`O=C(NC1CCN(Cc2ccccc2)CC1)c1cc(-c2cccnc2)nc2ccc(Cl)cc12`: the growth is 87.5% in the assay with DU-145 prostate; 2.45% (active) with K-562 leukemia; 74% with MALME-3M melanoma; 58.8% in the assay on MDA-MB-231 breast; 82.1% in the assay on RXF 393 renal; 100% with SF-268 CNS. Moreover, the growth in the assay with SF-295 CNS is 67.6%; in the assay with SF-539 CNS, 63.9%; in the assay on UACC-257 melanoma, 83.2%; in the assay on M14 melanoma it was 77.9%.

Turning to `COc1cc(-c2nn(-c3ccc(NC(=O)c4cc(Cl)cc(Cl)c4)cc3)cc2-c2ccncc2)ccc1Cl`, the growth in the assay on DU-145 prostate is 96.9%; with K-562 leukemia it was 23.4%; in the assay with MALME-3M melanoma it was 104%; with MDA-MB-231 breast it was 80.9%; with RXF 393 renal, -17.1% (active); with SF-268 CNS, 76.9%. Besides, the growth with SF-295 CNS was -1.01% (active); in the assay on SF-539 CNS, 60.2%; in the assay with UACC-257 melanoma, 102%; in the assay on M14 melanoma, 62.9%.

For `C/C(=N\Nc1cccc(Cl)n1)c1ccccn1`, the growth in the assay on DU-145 prostate is 23.3%; in the assay with K-562 leukemia, 6.59% (active); in the assay with MALME-3M melanoma, 21.6%; in the assay with MDA-MB-231 breast, 36.8%; with RXF 393 renal, 24%; in the assay on SF-268 CNS, 12.8%. The growth was 0.34% (active) with SF-295 CNS, 1.72% (active) with SF-539 CNS, 2.3% (active) in the assay on UACC-257 melanoma and -23.8% (active) with M14 melanoma.

Consider `O=C(Nc1ccc(-n2cc(-c3ccncc3)c(-c3ccc(Cl)c(O)c3)n2)cc1)Nc1ccc(Cl)c(C(F)(F)F)c1`, for which the growth with DU-145 prostate was 23.2%; with K-562 leukemia it was 8.1% (active); in the assay on MALME-3M melanoma it was -13.6% (active); with MDA-MB-231 breast, -24.8% (active); in the assay on RXF 393 renal it was -47.8% (active); in the assay with SF-268 CNS it was 23.3%. The growth in the assay on SF-295 CNS is -44.5% (active); in the assay with SF-539 CNS, 2.77% (active); in the assay on UACC-257 melanoma it was -9.1% (active); in the assay on M14 melanoma, -58.6% (active).

With `O=C(Nc1ccc(-n2cc(-c3ccncc3)c(-c3ccc(Cl)c(O)c3)n2)cc1)c1ccc(Cl)c(Cl)c1`, the growth in the assay with DU-145 prostate was 61.8%; in the assay on K-562 leukemia it was 10.3%; with MALME-3M melanoma it was 43.6%; in the assay with MDA-MB-231 breast it was 31.5%; in the assay on RXF 393 renal, -52.1% (active); in the assay on SF-268 CNS it was 61.1%. In addition, the growth in the assay on SF-295 CNS was -50.3% (active); in the assay on SF-539 CNS, 23.5%; in the assay with UACC-257 melanoma, 58.6%; in the assay on M14 melanoma it was -65.8% (active).

`CCC(C)(C)c1ccc(OCCCCCCN2CCN(c3ccc(C)c(Cl)c3)CC2)cc1`: the growth in the assay with DU-145 prostate was 86%; with K-562 leukemia it was 78.4%; in the assay with MALME-3M melanoma, 86.7%; in the assay on MDA-MB-231 breast it was 115%; with RXF 393 renal it was 95.6%; in the assay on SF-268 CNS, 82.5%. The growth in the assay on SF-295 CNS is 85.7%; in the assay on SF-539 CNS, 98.6%; in the assay on UACC-257 melanoma it was 110%; with M14 melanoma, 93.7%.

With `CC(=O)N1CCN(CCNC(=O)n2cc(-c3ccncc3)c(-c3cc(O)cc(Cl)c3)n2)CC1`, the growth was 89.5% in the assay on DU-145 prostate; 53.5% with K-562 leukemia; 31.9% in the assay on MALME-3M melanoma; 82.5% in the assay with MDA-MB-231 breast; 65.2% in the assay on RXF 393 renal; 96% with SF-268 CNS. Also, the growth in the assay on SF-295 CNS was 80.5%; in the assay with SF-539 CNS, 71.6%; with UACC-257 melanoma, -34% (active); with M14 melanoma it was 5.16% (active).

In the case of `Cc1ccc(S(=O)(=O)Nc2cccc(Cn3c(=O)[nH]c4ccc(Oc5ncccn5)cc4c3=O)c2)cc1`, the growth in the assay on DU-145 prostate was 95.6%; with K-562 leukemia, 26.6%; in the assay on MALME-3M melanoma it was 59.8%; with MDA-MB-231 breast it was 77.4%; with RXF 393 renal it was 80.5%; in the assay with SF-268 CNS, 82.3%. The growth with SF-295 CNS is 74.4%; in the assay with SF-539 CNS, 71.7%; in the assay with UACC-257 melanoma, 73.3%; in the assay with M14 melanoma, 59.1%.

In the case of `O=C(Nc1ccc(-n2cc(-c3ccncc3)c(-c3ccc(Cl)c(O)c3)n2)cc1)Nc1cc(C(F)(F)F)cc(C(F)(F)F)c1`, the growth in the assay with DU-145 prostate is 36.4%; in the assay with K-562 leukemia, 17.6%; in the assay with MALME-3M melanoma, 12%; in the assay on MDA-MB-231 breast it was 21.5%; in the assay with RXF 393 renal, -11.2% (active); in the assay with SF-268 CNS it was 25.9%. Besides, the growth in the assay with SF-295 CNS was -5.6% (active); with SF-539 CNS, 30.3%; with UACC-257 melanoma, 8.73% (active); with M14 melanoma, 6.9% (active).

`COc1ccc(-c2nc(Nc3nc4ccccc4[nH]3)nc(N)c2C#N)cc1`: the growth in the assay on DU-145 prostate was 108%; in the assay with K-562 leukemia it was 97.2%; in the assay with MALME-3M melanoma, 106%; in the assay with MDA-MB-231 breast, 91.9%; in the assay with RXF 393 renal, 134%; with SF-268 CNS it was 99%. Further, the growth is 114% with SF-295 CNS, 97.2% in the assay with SF-539 CNS, 108% with UACC-257 melanoma and 99.5% with M14 melanoma.
